Measured values: PubChem BioAssay AID619 (University of Pittsburgh Molecular Library Screening Center, 2007)
Out of some 97,000 compounds screened, about 520 (0.54%) were called active.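 How the source made its calls: active means inhibition of 50% or more in the single-concentration screen; inactive means inhibition below 50%.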 The entries come from a sample that favours actives as a whole.

These molecules were tested against Serine/threonine-protein kinase PLK1 (Homo sapiens) (UniProt P53350) (assay: human PLK1 kinase inhibitors, primary screen, biochemical, TR-FRET (AID 619;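 further: 0% = DMSO max control and 100% = H-89 dihydrochloride min control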)). Conditions: recombinant PLK1 kinase, TR-FRET peptide phosphorylation; at 10 µM; stronger effect = higher value.
Chain of Serine/threonine-protein kinase PLK1 (Homo sapiens) (P53350 whole entry, looked up): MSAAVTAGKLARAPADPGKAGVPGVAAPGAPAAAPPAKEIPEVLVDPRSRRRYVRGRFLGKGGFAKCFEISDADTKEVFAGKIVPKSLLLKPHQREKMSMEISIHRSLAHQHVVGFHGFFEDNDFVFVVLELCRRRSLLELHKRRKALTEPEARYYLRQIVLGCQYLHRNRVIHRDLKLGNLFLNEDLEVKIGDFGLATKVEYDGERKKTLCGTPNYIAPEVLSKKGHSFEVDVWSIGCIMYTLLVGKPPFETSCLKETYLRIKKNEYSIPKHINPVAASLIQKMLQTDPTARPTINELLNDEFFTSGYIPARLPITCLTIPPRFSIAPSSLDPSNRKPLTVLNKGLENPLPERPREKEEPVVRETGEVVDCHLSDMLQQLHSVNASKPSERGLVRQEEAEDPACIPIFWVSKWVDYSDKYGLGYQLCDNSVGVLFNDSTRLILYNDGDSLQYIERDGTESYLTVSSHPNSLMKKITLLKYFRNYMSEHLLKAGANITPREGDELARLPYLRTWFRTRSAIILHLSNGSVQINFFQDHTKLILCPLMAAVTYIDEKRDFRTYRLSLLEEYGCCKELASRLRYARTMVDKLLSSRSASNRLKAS

inhibition, inactive:
Oc1ccc(-c2onc3ccc(Cl)cc23)cc1 7.69%
COc1ccc(-c2nnc(SCC(=O)NC3CCCCC3)o2)cc1OC -12.8%
COc1ccc(NC(=O)Cn2nnc(C(=O)NCCc3ccc(OC)c(OC)c3)c2N)cc1 -3.12%
Cc1ccc(C(=O)N/C(=C/C=C/c2ccccc2)C(=O)NCc2ccco2)cc1 -5.76%
COc1ccc(C2=NOC3(CC(=O)N(c4ccc(Cl)cc4)C3=O)C2)c(OC)c1 (stereo not drawn) -9.65%
Cc1ccc(CS(=O)(=O)CCC(=O)NC2CC2)cc1 -7.25%
COCCCNC(=O)C1CC(=O)N(CCc2ccccc2)C1 (stereo not drawn) -12.8%
Cc1ccc(N2C(=O)C(Cc3ccccc3)NC2=S)cc1 (stereo not drawn) -4.76%
CCc1c(C)nc2cc(C)[nH]n2c1=O -1.93%
CCOC(=O)Nc1ccc2c(c1)N(C(=O)CCN1CCN(CCO)CC1)c1ccccc1CC2 -25.9%
Cc1ccc(C2=CSC3=NS(=O)(=O)CCN23)cc1C -12.2%
COc1ccc(-c2nc(CS(=O)CC(=O)NCc3ccccn3)c(C)o2)cc1 (stereo not drawn) -9.42%
COCC(=O)Nc1ccc(Br)cc1 2.4%
O=C(CSc1ncnc2c1cnn2CCc1ccccc1)Nc1ccc(F)cc1 -7.32%
CC1C/C(=N/NC(=O)c2cccs2)CC(C)(C)C1 (stereo not drawn) -10.1%
CCNC(=S)N1CCN(C(=O)c2ccco2)CC1 -10.9%
COc1ccc(-n2cnc3cc(NCc4ccco4)ccc32)cc1 -1.91%
CCOc1ccccc1C1CC(c2ccc(Cl)cc2)Nc2nc(N)nn21 (stereo not drawn) -12.7%
CCN1C(=O)/C(=C2/Sc3ccc(OC)cc3N2C)SC1=Nc1ccc(C)cc1 -9.58%
CCOC(=O)C1=C(C)NC2=C(C(=O)CC(C)(C)C2)C1c1ccsc1 (stereo not drawn) -9.3%
Cc1ccc(Nc2nc(C)cc(C)c2C(N)=O)cc1 -8.3%
COc1cc(OC)cc(-c2cc3nc(C4CCN(C(=O)OC(C)(C)C)CC4)cc(=O)n3[nH]2)c1 -8.81%
COC(=O)C1C(=O)NCC1c1ccc(C)cc1 (stereo not drawn) -7.84%
COc1ccc(C(C#N)N2N=C(C)CC2(C)C)cc1 (stereo not drawn) -2.1%
CCOc1ccc(S(=O)(=O)N2CCCCCC2)c2ccccc12 -17.7%
CCC(=O)NCCc1nc2ccccc2n1CC -12.5%
CCc1ccc2c(c1)cc(CN(C(=S)Nc1ccccc1Cl)C1CC1)c1nnnn12 -115%
COc1ccc(C2=Nc3cc(C)ccc3OC2)cc1 -6.91%
CC(c1ccccc1)n1c(NCCCn2ccnc2)nc2c1c(=O)[nH]c(=O)n2C (stereo not drawn) -13.2%
CCOC(=O)N1CCN(Cc2nc(N)nc(Nc3ccc(C)cc3)n2)CC1 -13.1%
CC(=O)c1ccc(OCCN2CCOCC2)cc1 -17.4%
COC(=O)c1ccc(CSc2nnc(NC(C)C)s2)cc1 -15%
C=CCn1c(SCc2c(C(=O)OC)sc(N)c2C(=O)OC)nnc1-c1ccc(Cl)cc1 0.32%
O=C(Nc1ccc2c(c1)CCC2)c1cccc(S(=O)(=O)N2CCN(c3ccc(F)cc3)CC2)c1 -5.86%
CCSc1nnc(NC(=O)Cc2ccccc2OC)s1 -15.2%
CCN(CC)CCNc1ccc(Cl)cc1[N+](=O)[O-] -12.3%
Cc1ccc(NC(=O)c2ccc(CSc3ncnc4nc[nH]c34)cc2)c(C)c1 27.2%
Cc1onc(-c2ccccc2)c1C(=O)N1CCOCC1 -6.08%
COc1ccc(C(C(=O)NCc2ccccc2)N(Cc2cccs2)C(=O)c2cnccn2)cc1 (stereo not drawn) -8.73%
Cc1cccc(C(=O)Nc2ccccc2-c2nnn(CC(=O)Nc3ccc4c(c3)OCCO4)n2)c1 -19.8%
Cc1cc(C)c(OCC(=O)N/N=C/c2ccco2)c(C)c1 6.14%
c1cncc(-c2nnc3n2C2(CCCCC2)Cc2ccccc2-3)c1 -8.5%
COc1ccc(C(=O)Nc2ncc3c(n2)-c2ccccc2CC3)cc1 -1.84%
O=C(CSCc1ccc([N+](=O)[O-])cc1)Nc1cccc(C(=O)Nc2ccccc2C(=O)O)c1 -6%
CCCC(=O)n1nc(-c2ccccc2)nc1N -4.99%
O=C(NCCCCCCCCCNC(=O)C(F)(F)F)C(F)(F)F -9%
O=C(O)c1ccccc1NC(=S)NC(NC(=O)c1ccccc1[N+](=O)[O-])C(Cl)(Cl)Cl (stereo not drawn) -10.3%
CC(Oc1ccc(F)cc1F)C(=O)/C=C/N(C)C (stereo not drawn) 0.09%
O=c1[nH]c(CCl)nc2cc(-c3ccc(Cl)cc3)sc12 -15.1%
Cc1nc2nc(C)c(CCC(=O)N3CCN(c4ccccc4)CC3)c(C)n2n1 4.83%
CCCC(C(=O)n1nc(C)cc1C)C(NS(=O)(=O)c1ccc(C)cc1)c1ccccc1 (stereo not drawn) -12%
FC(F)(F)c1cc(C(F)(F)F)c2ccc(N3CCN(c4ccccc4)CC3)nc2n1 -4.18%
CS(=O)(=O)n1nc(-c2ccccc2)nc1NCc1ccco1 -17.7%
CC(=O)C1=C(C)NC(=O)NC1c1cc(Br)ccc1OCC#N (stereo not drawn) -9.62%
CCN(CC)Cc1cc(C(C)=O)ccc1O -5.02%
COc1ccccc1CNC(=O)c1ccc(SC)cc1OC -11.5%
COC(=O)CNS(=O)(=O)c1ccc(OC)cc1 -2.7%
CCOC(=O)c1c(C)oc2cc(Br)c(OCC(N)=O)cc12 -3.79%
CC(C)C[C@@H](N)c1nnc(SCC(=O)c2ccc(Cl)cc2)o1 -3.08%
COc1ccc(/C=C/C(=O)Nc2c(C)nn(C)c2C)cc1COc1ccc(Br)cc1 -7.02%
O=C(NCc1ccccn1)c1cc(-c2ccccc2Cl)on1 -11.3%
C=CCNC(=S)N/N=C/c1ccc(OCc2ccccc2)cc1 7.95%
C=CCn1c(Cn2nnc3ccccc32)nnc1SCC(=O)N/N=C/c1cc(Br)cc(OC)c1O -6.54%
CCN1CCN(C(=O)c2cc3cc4ccc(OC)cc4nc3s2)CC1 -4.82%
COc1ccc(Oc2coc3cc(OC(=O)c4cncc(Br)c4)ccc3c2=O)cc1 -8.95%
c1ccc(CCC2=NCCn3cccc32)cc1 -1.03%
COc1ccccc1NS(=O)(=O)N(C)C -7.41%
CC(=O)c1cnn(-c2cc(Oc3ccc(F)cc3)ncn2)c1C -5.47%
Cc1ccccc1CSCCNC(=O)c1ccc(Cl)c(S(=O)(=O)N2CCOCC2)c1 -1.84%
O=C(/C=C/Nc1ccccc1OC(F)(F)F)C(F)(F)F -3.23%
CCC(=O)NNc1cc(=O)c2c(=O)n(C)c(=O)n(C)c2[nH]1 -9.06%
Cc1cc(C)c2nc(NC(=O)C3CCCO3)sc2c1 (stereo not drawn) -2.38%
Cc1noc(C)c1COC(=O)c1cc2ccccc2cc1O -5.75%
COc1cc(OC)c(-n2c(C)cc(C=O)c2C)cc1Cl -6.8%
Cn1nc(C(F)(F)F)c(C(=O)Nc2cccc(C(F)(F)F)c2)c1SCc1ccc(Cl)cc1 -9.84%
CCN(CC)C(=O)CSc1nnc(C2CCCCC2)o1 -6.95%
CC(=O)N/C(=C/c1ccc(Cl)cc1)C(=O)NCCc1c[nH]c2ccccc12 -8.99%
COCc1nnc(NC(=O)CS(=O)(=O)Cc2ccccc2)s1 -4.96%
CN(Cc1ccccc1)C(=O)COc1ccccc1 -6.87%
Cc1cc(OCCOc2cccc3cccnc23)c(C)cc1Cl -13.9%
CCC(C)Sc1nnc(-c2c[nH]c3ccccc23)n1CCOC (stereo not drawn) -10.2%
COc1ccc(C(=O)c2c(C)oc3cc([N+](=O)[O-])c(O)c([N+](=O)[O-])c23)cc1 -2.19%
CN1CCN(c2ccc([N+](=O)[O-])c(Sc3nc4ccccc4[nH]3)c2)CC1 -5.67%
CC(C)=CC(=O)Nc1nnc(-c2ccc(F)cc2)s1 -17.5%
Cc1ccc(NC(=S)Nc2ncccc2C)c(C)c1 -6.19%
O=c1cc(C(F)(F)F)[nH]c(=O)n1C1CCCCC1 -12.1%

inhibition, active:
Cn1c(=O)[nH]c(=O)c2c1nc(NCCCn1ccnc1)n2Cc1cccc(Br)c1 51.2%
C[N+]1(CCNC(=O)/C=N/O)CCCCC1 95.9%
CC1CN(c2cc(=O)n(Cc3ccc(F)cc3)c(=O)[nH]2)CC(C)O1 (stereo not drawn) 70.7%
O=C(CCS(=O)(=O)c1ccccc1)Nc1nc2c(s1)CCCC2 68.7%
Cc1cccc(N2C(=O)SC(N(CC(=O)O)c3cccc(C)c3)C2=O)c1 (stereo not drawn) 68.7%
CC1CSc2nnc(CCc3ccccc3)n21 (stereo not drawn) 85.2%
CCc1nnc(NC(=O)c2cccs2)s1 60.3%
